Assay outcomes (PubChem)
Hits are enriched below; roughly 17% of the tested compounds scored in any of these assays.
ClpP mod = qHTS Assay for Activators of ClpP; ATP-dependent Clp protease proteolytic subunit (Bacillus subtilis (strain 168)), P80244; purified B. subtilis ClpP, FRET peptide cleavage, 20 min; Potency, µM (highest dose often 57.5 µM); AID 651965, 2013; 1.9% of 340,000 active; active means well fitted falling curve with a large enough effect; inconclusive means small, poorly fitted or top-dose-only effect; inactive means no such curve, though single readings can be large or run the other way; further: the source files actives as falling curves though it sought activators and does not explain the sign; nearly all actives have a fitted effect of over 65% in size
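Buffer: 100 mM Tris/HCl pH8, 100 mM KCl, 0.05% low protease BSA, 2.5% glycerol, 0.01% Tween-20. ClpP 10 microg/mL final; 20 min RT; delta FRET normalized to ADEP and DMSO controls.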
TDP1 cell noCPT = qHTS for Inhibitors of human tyrosyl-DNA phosphodiesterase 1 (TDP1): qHTS in cells in absence of CPT; DT40 Tdp1-/- hTDP1 cells, no CPT, ATP luminescence, 48 h; Potency, µM (doses to about 46.2 µM), usual class: inhibitors; 15% of 420,000 active; AID 686978, 2013; further: nearly all actives have a fitted effect of over 55% in size
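Growth kinetics read by CellTiter-Glo luminescence after ≥48 hr at 37 °C. Cells: DT40 Tdp1-/- stably carrying human TDP1, 400 per well, compound exposure in the absence of CPT (DMSO vehicle).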
TDP1 cell CPT = growth inhibition of DT40 Tdp1-/-;hTDP1 cells with camptothecin (screen for TDP1 inhibitors); AID 686979; 12% of 420,000 active; Potency, µM (doses to about 46.2 µM), most hits filed as inhibitors; chicken DT40 Tdp1-/-;hTDP1 cells + 20 nM CPT, ATP luminescence, 48 h; further: nearly all actives have a fitted effect of over 55% in size
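Chicken DT40 Tdp1-/- cells stably complemented with human TDP1 were seeded at 400 cells/well in medium containing 20 nM camptothecin, exposed to pin-transferred compounds, and grown at 37 °C for at least 48 hr. Viability was read as ATP luminescence.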
TDP1 inh = inhibitors of human tyrosyl-DNA phosphodiesterase TDP1; Q9NUW8; recombinant TDP1, AlphaScreen DNA substrate cleavage; Potency, µM (titrated, usually from 130 µM), most hits filed as inhibitors; 0.28% of 350,000 active; further: nearly all actives have a fitted effect of over 40% in size
Target sequence (Q9NUW8 whole entry, looked up): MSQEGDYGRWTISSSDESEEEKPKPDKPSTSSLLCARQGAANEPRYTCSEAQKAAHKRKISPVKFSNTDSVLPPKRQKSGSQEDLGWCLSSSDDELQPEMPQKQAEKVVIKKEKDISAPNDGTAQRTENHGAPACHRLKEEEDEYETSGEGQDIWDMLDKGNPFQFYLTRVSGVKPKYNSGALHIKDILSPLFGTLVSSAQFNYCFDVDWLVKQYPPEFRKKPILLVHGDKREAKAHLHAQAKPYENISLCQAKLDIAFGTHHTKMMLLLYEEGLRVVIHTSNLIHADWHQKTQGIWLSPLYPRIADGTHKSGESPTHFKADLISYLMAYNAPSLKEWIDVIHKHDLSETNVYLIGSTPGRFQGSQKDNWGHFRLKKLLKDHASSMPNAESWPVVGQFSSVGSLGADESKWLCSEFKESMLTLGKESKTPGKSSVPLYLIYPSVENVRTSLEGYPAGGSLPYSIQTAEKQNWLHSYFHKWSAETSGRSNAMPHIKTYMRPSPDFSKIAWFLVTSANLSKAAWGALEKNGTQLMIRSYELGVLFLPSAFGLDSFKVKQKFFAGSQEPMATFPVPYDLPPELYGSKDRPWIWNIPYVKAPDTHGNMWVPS
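Recombinant E. coli-expressed Tdp1 (1 nM) preincubated with compound 15 min at RT, then 5'-biotin/3'-phosphotyrosine-FITC DNA substrate (15 nM) added for 5 min. AlphaScreen beads (10 ug/ml) added, 10 min RT; tyrosine-FITC cleavage read as signal loss.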
Large screens that a line does not name were inactive. Unless noted, the call rests on the fitted dose curve; in most records, active means well fitted curve in the direction sought with a large enough effect; inconclusive means small, poorly fitted or top-dose-only effect, or another doubt; inactive means no such curve, though single readings can be large; an effect the other way counts as inactive or inconclusive.

CC(C)c1ccc(NS(=O)(=O)c2cc(Br)cc3c2N(C(=O)C2CC2)CC3)cc1	TDP1 cell noCPT 4.6µM, TDP1 cell CPT 8.2µM
COc1ccc(-c2nc(-c3ccccc3)c(-c3cccs3)[nH]2)cc1OC	ClpP mod 28µM, TDP1 cell noCPT 15µM, TDP1 cell CPT 18µM
CO[C@H]1[C@H](NC(=O)c2ccncc2)c2ccccc2C12CCN(C(=O)c1ccoc1)CC2	none (no result: ClpP mod, TDP1 inh)
CCOC(=O)c1oc2ccc(S(=O)(=O)Nc3ccc4c(c3)n(C)c(=O)n4C)cc2c1C	TDP1 cell noCPT 21µM, TDP1 cell CPT inconclusive
Cn1c(O)c(N=NC(N)=S)c2ccccc21	TDP1 cell noCPT 5.31µM, TDP1 cell CPT 6.68µM (no result: ClpP mod, TDP1 inh)
COc1ccc(-c2cc3nc(C)c(CCC(=O)NCc4ccccc4Cl)c(C)n3n2)c(OC)c1	TDP1 cell noCPT 13µM, TDP1 cell CPT 18.4µM
CCc1nnc(NC(=O)CCn2cnc3ccccc3c2=O)s1	TDP1 cell noCPT inconclusive (no result: ClpP mod)
COc1ccc2c(=O)c(C(=O)NCc3ccccc3)c[nH]c2c1	TDP1 cell noCPT inconclusive (no result: ClpP mod)
COc1cccc(CNc2nc(NCc3ccccc3)nc3ccsc23)c1	TDP1 cell noCPT 4.11µM, TDP1 cell CPT 2.06µM (no result: TDP1 inh)
CC1=C(C(=O)Nc2ccccc2C(=O)N2CCN(c3ccccc3)CC2)SCCO1	TDP1 cell noCPT 18.4µM, TDP1 cell CPT inconclusive (no result: TDP1 inh)
Cc1cc(C)c(NC(=S)NC(=O)c2ccccc2)cc1C	TDP1 cell noCPT 8.2µM, TDP1 cell CPT 21µM (no result: TDP1 inh)
CC(=O)c1ccc(C2CC(OCCF)=CC(=O)O2)cc1 (stereo not drawn)	none (no result: TDP1 inh)
COc1cccc(/C=C/c2nc(C#N)c(N3CCN(C)CC3)o2)c1	TDP1 cell noCPT 23µM, TDP1 cell CPT 23µM
COCCn1c(SCC(=O)N2CCCC2)nc2c(c1=O)SCC2	none (no result: TDP1 inh)
O=S(=O)(c1ccc(Oc2ccccc2)cc1)N1CCOCC1	none
COc1ccc(N2CCN(S(=O)(=O)c3c(C)[nH]c(=O)[nH]c3=O)CC2)cc1	none
COc1ccc(C2=NN(C(=O)CSc3nnc(-c4ccccc4F)o3)C(c3ccco3)C2)cc1 (stereo not drawn)	TDP1 cell noCPT 21µM, TDP1 cell CPT inconclusive
Cc1ccc(S(=O)(=O)C(CNC(=O)C(=O)NCCc2ccc(F)cc2)c2cccs2)cc1 (stereo not drawn)	TDP1 cell noCPT 16.4µM, TDP1 cell CPT inconclusive
CCOc1ccc2nc(NC(=O)c3nc(SC(C)C)ncc3Cl)sc2c1	TDP1 cell noCPT 8.2µM, TDP1 cell CPT 9.2µM
COC(=O)C1OC(=O)C2OC23[C@]2(C)C(OC(C)=O)CC4C(C)(C)C(=O)CC[C@]4(C)C2CC[C@@]13C (stereo partly drawn)	none (no result: ClpP mod)
COc1ccc(C(=O)Nc2ccc(NC(=O)c3cccs3)cc2)cc1OC	TDP1 cell noCPT 18µM, TDP1 cell CPT inconclusive
C[C@@H]1C2CC(C/C2=N\NC(=O)c2ccncc2)C1(C)C (stereo partly drawn)	none
Cc1sc2ncn(CC(=O)N(C)c3cccc(C(F)(F)F)c3)c(=O)c2c1S(=O)(=O)N1CCN(c2ncccn2)CC1	none
CC1C(=O)CCC2[C@]1(C)CCC1[C@]2(C)CC[C@@]2(C)C3CC(C)(C)CC[C@]3(C)CC[C@@]12C (stereo partly drawn)	none (no result: ClpP mod)
Cc1ccc2c(c1)N(CC(=O)N1CCCC1)C(=O)c1cccnc1O2	none
CCC(NC(=O)c1cc(COc2ccc(Cl)cc2OC)on1)c1ccncc1 (stereo not drawn)	TDP1 cell noCPT inconclusive, TDP1 cell CPT inconclusive
O=[N+]([O-])c1ccc(S(=O)(=O)c2ccccc2)nc1	TDP1 cell noCPT 0.92µM, TDP1 cell CPT 0.52µM (no result: TDP1 inh)
CCO[C@H]1OC(C(=O)N2CCN(Cc3ccccc3)CC2)=C[C@@H](c2coc3ccccc3c2=O)[C@@H]1CCCO	TDP1 cell noCPT 23µM, TDP1 cell CPT 26µM
Cc1ccc(C(=O)N2CCCCC2)cc1S(=O)(=O)N1CCCC1	none
CCOc1cc(-c2noc(N)c2C#N)cc(OCC)c1OCC	TDP1 cell noCPT inconclusive, TDP1 cell CPT inconclusive
NC(=O)CN1CCN(CCN2C(=O)c3cccc4cccc(c34)C2=O)CC1	none
COc1ccc(C2CC(=O)c3cc(-c4nc(-c5cccc(Cl)c5)cs4)c(=O)[nH]c3C2)cc1OC (stereo not drawn)	ClpP mod inconclusive, TDP1 cell noCPT 9.2µM, TDP1 cell CPT inconclusive
CCOc1ccc2nc(NC(=O)Cn3[nH]c(=O)c4ccccc4c3=O)sc2c1	TDP1 cell noCPT 23µM, TDP1 cell CPT 23µM
COc1ccc(-n2c(SCC(=O)NCc3ccccc3)nc3ccsc3c2=O)cc1	TDP1 cell noCPT inconclusive, TDP1 cell CPT inconclusive
COc1ccc(NC(=O)/C(C#N)=C\c2ccc(-c3cc(C(=O)O)ccc3C)o2)cc1	none (no result: TDP1 inh)
COC(=O)c1ccc(NC(=O)CCn2cccn2)cc1	none
CC(=O)C(=Nc1cccc(Cl)c1)NNc1ccccc1C	TDP1 cell noCPT 15µM, TDP1 cell CPT inconclusive (no result: TDP1 inh)
Cc1ccc(S(=O)(=O)N2CCCCC2)cc1NC(=O)Cn1ncc(Cl)c(Cl)c1=O	TDP1 cell noCPT 2.1µM, TDP1 cell CPT 4.6µM
COc1ccc(NC(=O)/C=C/c2cc(OC)c(OC)c(OC)c2)cn1	none (no result: ClpP mod)
CCCN(CCC)CCCNC(=O)C1CCN(c2nc3ccc(CC)cc3s2)CC1	TDP1 cell noCPT 5.2µM, TDP1 cell CPT 5.8µM
Nc1nc(SCc2ccc(Cl)c(Cl)c2)n[nH]1	TDP1 cell CPT inconclusive (no result: ClpP mod)
O=C(CNC(=O)C1CCCCC1)NC1=NCCS1	TDP1 cell noCPT inconclusive, TDP1 cell CPT 26µM
O=C(c1ccco1)N1CCN(c2ncnc3scc(-c4ccccc4)c23)CC1	TDP1 cell noCPT 16µM, TDP1 cell CPT 16µM
CCOC(=O)/C(=C/Nc1ccc(F)cc1)[N+](=O)[O-]	none (no result: TDP1 inh)
C=CCNc1nc(NCc2ccco2)nc(OCC)n1	TDP1 cell noCPT inconclusive, TDP1 cell CPT 21µM
Clc1ccc(N2CCN(/N=C/c3ccncc3)CC2)cc1	TDP1 cell noCPT inconclusive, TDP1 cell CPT 23.1µM (no result: ClpP mod)
Cc1c(C(=O)Nc2cccc(C(F)(F)F)c2)sc2nc[nH]c(=O)c12	TDP1 cell noCPT 21µM, TDP1 cell CPT 16µM
CC(=O)c1cccc(Nc2cc(C)nc3nc(-c4ccccc4C)nn23)c1	TDP1 cell noCPT inconclusive, TDP1 cell CPT inconclusive
Cc1cc(C)c2c(=O)cc(C(=O)Nc3ccc(S(=O)(=O)Nc4nc(C)cc(C)n4)cc3)oc2c1	TDP1 cell noCPT inconclusive
CCN1CCN(C(=O)c2ccc3c(c2)N(Cc2ccc(Cl)cc2)C(=O)c2ccccc2S3(=O)=O)CC1	TDP1 cell noCPT 23µM, TDP1 cell CPT inconclusive
COc1ccc(C(=O)Nc2cccc(NC(=O)c3cccs3)c2)cc1OC	TDP1 cell noCPT 13µM, TDP1 cell CPT 15µM (no result: TDP1 inh)
COc1ccc(C=CC(C)=NNC(=O)c2ccncc2)cc1	TDP1 cell noCPT inconclusive (no result: TDP1 inh)
CC(=O)Nc1ccc2c(c1)Cc1cc(N3C(=O)C=CC3=O)ccc1-2	TDP1 cell noCPT 1.3µM, TDP1 cell CPT 1.03µM (no result: ClpP mod, TDP1 inh)
O=C(NC(=S)Nc1ccc(NC(=O)c2ccccc2)cc1)c1ccc(F)cc1	none (no result: ClpP mod)
Cc1cc(C(=O)N2CCC2(C)C(=O)NCCC#N)nn1C (stereo not drawn)	none (no result: TDP1 inh)
COc1ccccc1N1CCN(C(=O)c2oc3cc(C)cc(C)c3c2C)CC1	TDP1 cell noCPT 26µM, TDP1 cell CPT inconclusive
